# Test results: PMC7819943, “Rice protein-binding microarrays: a tool to detect cis-acting elements near promoter regions in rice”
# In all, about 39,000 sequences were measured (“fluorescence intensity (a.u.)”: median about 4,300, highest 2% from about 39,000 on). Shown is part of a subset that was picked to be rich in the highest values.
# Target: T1, OsSMF1 (Oryza sativa, UniProt Q6ZLB0 1-436)
# T1 sequence: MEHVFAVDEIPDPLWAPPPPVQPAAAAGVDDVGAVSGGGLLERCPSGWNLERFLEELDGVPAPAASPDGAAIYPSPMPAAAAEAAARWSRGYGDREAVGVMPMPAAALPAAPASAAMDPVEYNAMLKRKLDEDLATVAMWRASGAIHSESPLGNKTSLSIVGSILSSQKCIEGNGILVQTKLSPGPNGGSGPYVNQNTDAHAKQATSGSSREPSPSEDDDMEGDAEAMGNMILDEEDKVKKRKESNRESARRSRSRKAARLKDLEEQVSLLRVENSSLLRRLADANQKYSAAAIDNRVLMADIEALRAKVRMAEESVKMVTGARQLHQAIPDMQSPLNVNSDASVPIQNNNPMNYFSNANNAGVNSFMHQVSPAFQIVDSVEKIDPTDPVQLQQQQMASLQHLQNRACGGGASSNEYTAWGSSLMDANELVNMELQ
# Test: protein-binding microarray (RPBM); PBS, 2% BSA, 51.3 ng/ul salmon testes DNA, 50 uM zinc acetate, 200 nM TF, 25 C, 1 h; high values mean tight binding
# Conditions: protein: recombinant; tags: N-terminal polyhistidine and DsRed monomer fusion (pET32a); chain copies: 2; label: CyDye5-dUTP incorporated in the synthesized complementary strand; 3' TTTTT single-stranded linker to array surface; dsDNA, one strand shown
# Summary of the method: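 Ni–NTA purification followed expression in E. coli BL21-CodonPlus of transcription factors fused N-terminally to a polyhistidine tag and DsRed. At 200 nM in PBS with 2% BSA, salmon testes DNA and 50 µM zinc acetate, the protein was incubated for 1 h at 25 °C with a custom Agilent array that had been primer-extended with Cy5-dUTP and blocked with 2% BSA. After washing, the array was read on an Axon 4000B scanner. The binding signal is per-feature fluorescence intensity in arbitrary units.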
row,Sequence,binding signal
1,GCTTGCCGACGCCGACGCCGCCGCCGCCACCGCCGTGGCGCGGAGTCACCTAGTGCAG,4150 fluorescence intensity (a.u.)
2,TAGATCAATGATGTTGCATGCAACTCACGCGACACATGGTCGGAGTCACCTAGTGCAG,40000 fluorescence intensity (a.u.)
3,ATAGGGTGAGAAAGCACCTCGTTTTCCACGCGCACGCTTCCGGAGTCACCTAGTGCAG,3330 fluorescence intensity (a.u.)
4,TCCGTGCTACAGCTAGCTACAGATATGTAGTCCGTCATTCCGGAGTCACCTAGTGCAG,45200 fluorescence intensity (a.u.)
5,TTCTTCCTATATAAGCACAACACACGTCCTTACTTGTGTGCGGAGTCACCTAGTGCAG,5410 fluorescence intensity (a.u.)
6,TACCTCTTCAGTACAGCTGCAGCTGCTGACTGCTCACTACCGGAGTCACCTAGTGCAG,4340 fluorescence intensity (a.u.)
7,TCTCGCTTAATGTTTTCTTTACACATACGATGCTTTAGATCGGAGTCACCTAGTGCAG,3790 fluorescence intensity (a.u.)
8,CCAGTTAGGCCCACGAGTAGGTGGAACGACCACCTCACGGCGGAGTCACCTAGTGCAG,3710 fluorescence intensity (a.u.)
9,GACACGTATGATTTGTGTGGTAGTACATAGCACGCACGCACGGAGTCACCTAGTGCAG,35800 fluorescence intensity (a.u.)
10,TCGATCTGCACATGTGCACGCGCATGTGTCGTCGGCTTAGCGGAGTCACCTAGTGCAG,3230 fluorescence intensity (a.u.)
11,GCCAAGCCAAACCAATCCAAGCCAAGCCAAATGAATGATTCGGAGTCACCTAGTGCAG,3150 fluorescence intensity (a.u.)
12,TTCCAACACTAGGATGGTATATGAACCACCAGGATACAAACGGAGTCACCTAGTGCAG,41800 fluorescence intensity (a.u.)
13,GAAAATAAGGGAGTTTTCTGCAAAATTTGATGAATGGAAGCGGAGTCACCTAGTGCAG,3230 fluorescence intensity (a.u.)
14,TGTTTGGACATATGCATGGAGCATTAAATGTGGATGAAAACGGAGTCACCTAGTGCAG,4350 fluorescence intensity (a.u.)
15,ATTTTCATGCTTAGATGTAGTAACTACACCAACATTACATCGGAGTCACCTAGTGCAG,3310 fluorescence intensity (a.u.)
16,TCAATAGAAAATAAACTGATTCATGTTAAAACCTTCACACCGGAGTCACCTAGTGCAG,46600 fluorescence intensity (a.u.)
17,TGTTTCTTTTCTTCAGACTAGTCACCTACGGTTTACTATTCGGAGTCACCTAGTGCAG,3720 fluorescence intensity (a.u.)
18,TCTTCCCGCTCGCCACGTCAGCGCCATGTGAGCAAAACTACGGAGTCACCTAGTGCAG,15500 fluorescence intensity (a.u.)
19,ACACTATTAATTGTTTTATTAGGTTTCAGACGTTATTTTGCGGAGTCACCTAGTGCAG,3150 fluorescence intensity (a.u.)
20,GACGACCTTGGCACCCAGCTTCCGTCACTCGCTCGCCGCGCGGAGTCACCTAGTGCAG,3220 fluorescence intensity (a.u.)
21,CCCACCTGTGACTCAGCGAGCCGACTGCCACGTCAGACAACGGAGTCACCTAGTGCAG,34400 fluorescence intensity (a.u.)

row,Sequence,binding signal
1,GCGAAGAACGCTTGCACTTGTGTGCAGCGACGCGCGAATTCGGAGTCACCTAGTGCAG,4440 fluorescence intensity (a.u.)
2,CGAAGACTAAGTCAACACCACCACGTAGTCGCCACATCAGCGGAGTCACCTAGTGCAG,8880 fluorescence intensity (a.u.)
3,ATGTCGCTGTGGCTCATCCGGCCCAAGCCCATTTCCCCACCGGAGTCACCTAGTGCAG,29500 fluorescence intensity (a.u.)
4,CTGTATTCATTAGGGTGGGACTGTATACTATAGTTATTATCGGAGTCACCTAGTGCAG,3190 fluorescence intensity (a.u.)
5,AAACAACCAACTTTGCCTGCAAAACGGCAAAGAGATTAACCGGAGTCACCTAGTGCAG,3920 fluorescence intensity (a.u.)
6,ATCTAGACACGCGCGCGCGCGCGCACATATATATATATATCGGAGTCACCTAGTGCAG,42600 fluorescence intensity (a.u.)
7,TCCAATCCTGCGTGGAGTAATTTATTTCAAGCGCAACAGGCGGAGTCACCTAGTGCAG,3630 fluorescence intensity (a.u.)
8,CGCGCCGTCGTCCAGCCACCGTCACGCCGCGCGGGGCGCCCGGAGTCACCTAGTGCAG,3830 fluorescence intensity (a.u.)
9,CTTGGCCCAGAAACAACACACACACTCAAATCTGGATCCACGGAGTCACCTAGTGCAG,3790 fluorescence intensity (a.u.)
10,CTTCGTCTCCTCCTCCTCCACGTCATCCGCCTCCGCCTCCCGGAGTCACCTAGTGCAG,26000 fluorescence intensity (a.u.)
11,TAAAGCTTTTATGAATGAATAGCCTCGCTGGCAAGTGGGCCGGAGTCACCTAGTGCAG,3560 fluorescence intensity (a.u.)
12,GGCTCGCAGAAAGGCGGACGACAAGGGCTCAGCAGGGTCACGGAGTCACCTAGTGCAG,39500 fluorescence intensity (a.u.)
13,GAATTAGCTTGATTGACAGAAACAAATGGCTACAACTACACGGAGTCACCTAGTGCAG,65500 fluorescence intensity (a.u.)
14,GCGAGGGGCGGGGAGAGCAGCGGCGGCGGCGGAGCGCGGCCGGAGTCACCTAGTGCAG,39200 fluorescence intensity (a.u.)
15,CGCCGCCACAACCGCGCGCCGTCACCGCCGCGTGCCGTCACGGAGTCACCTAGTGCAG,5070 fluorescence intensity (a.u.)
16,TTGTTCCTTTACAGTTTACAGTCATCTCTATTGTAGTATTCGGAGTCACCTAGTGCAG,4220 fluorescence intensity (a.u.)
17,TGGTTCAAAATGTAAACATTAGTTAAATGGTGATCCAAAGCGGAGTCACCTAGTGCAG,49900 fluorescence intensity (a.u.)
18,GCGCTGCCACGAGTGCCCGCGTCATCCCGTCCCCTCGCACCGGAGTCACCTAGTGCAG,6120 fluorescence intensity (a.u.)
19,AGATAATCCATAATAATAATTAGCTTAATAATCTAAATCACGGAGTCACCTAGTGCAG,27300 fluorescence intensity (a.u.)
20,TAGCCAGGAGGGAGGTGGCAAAACAGAATGATGGGAGGGACGGAGTCACCTAGTGCAG,3220 fluorescence intensity (a.u.)
21,TCGCCACCGCCACGTCATCTCCCCACCCTCCTCCTCTTCCCGGAGTCACCTAGTGCAG,44700 fluorescence intensity (a.u.)
